According to PubChem BioAssay:

assay: small-molecule binders of probe aNOTCH2, primary screen, biochemical, small-molecule microarray, 635/667 nm fluorescence (AID 1121); conditions: higher = more signal;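 also: score merges feature fluorescence read at 667 nm with its signal to noise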

Structure (SMILES)	composite z-score
CN1C(=O)C2C=CC(C(O)c3ccc(F)cc3)N(N(c3ccccc3)c3ccccc3)C2C1=O (stereo unspecified)	0.0264
Cc1ccc(S[C@]2(C(=O)O)CC(=O)N(Cc3ccccc3C(F)(F)F)[C@@H]2c2ccc(CO)cc2I)cc1	0.0477
C[N+](C)(C)CCCC[C@@H]1NC(=O)[C@@H]2C[C@H](C(=O)NCCCCCN)[C@H](c3ccc(O)cc3)N2C1=O	0.154
COCCOC(=O)N1C(=O)[C@@]2(c3cc(C#CCCO)ccc31)[C@H](c1ccc(O)cc1)N1[C@H](c3ccccc3)[C@H](c3ccccc3)OC(=O)[C@H]1[C@@H]2C(=O)N1CCN(c2ncccn2)CC1	0.51
O=C(CS)NCCCCCNC(=O)[C@@H]1C[C@@H]2C(=O)NCC(=O)N2[C@@H]1c1ccc(O)cc1	-0.213
O=C1C2C=CC(C(O)C=Cc3ccc([N+](=O)[O-])cc3)N(n3cnnc3)C2C(=O)N1Cc1ccccc1 (stereo unspecified)	0.02
C=C(/C(=C/C[C@H](OC(=O)c1ccncc1)c1ccc(OCCO)cc1)c1cc(C(=O)OC)ccc1OC)C(C)C	-0.135
CN(C)CCCC[C@@H]1NC(=O)[C@H]2C[C@@H](C(=O)NCCCCCN)[C@@H](c3cccc(OCCO)c3)N2C1=O	0.41
CCCNC(=O)[C@@H]1c2ccccc2C(=O)N(Cc2ccccc2OC)[C@H]1c1ccc(CO)cc1	-0.0966
Cc1ccc(S[C@]2(C(=O)O)CC(=O)N(C(C)C)[C@@H]2c2ccc(CO)cc2)cc1	-0.107
COCCCNC(=O)[C@@]1(CCS(=O)(=O)c2ccccc2)N=C(c2ccc(OCCCO)cc2)O[C@H]1c1ccccc1N=[N+]=[N-]	-0.0316
